Measurements: PubChem BioAssay
Activity calls are given as the source filed them.

experiment: growth of efflux-deficient E. coli DRC39 – strain DRC39, OD650, 24 h, E. coli filamentation inducers, primary screen (AID 1178);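 note: growth measured as culture turbidity by optical density at 650 nm; test concentration not given here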; conditions: E. coli DRC39 acrAB, higher = more signal, called active from +8 up or from −8 down

z-score, inactive:
[N-]=[N+]=Nc1ccccc1[C@@H]1OC(c2ccc(OCCCO)cc2)=N[C@]1(CCS(=O)(=O)c1ccccc1)C(=O)NCCN1CCOCC1 0.833
COCCCNC(=O)[C@@H]1c2ccccc2C(=O)N(Cc2ccccc2C(F)(F)F)[C@H]1c1ccc(CO)cc1 0.414
NC(=O)N1C(=O)C2C(C1=O)C1C=C(CCCO)C2C(c2cccs2)N1Cc1cc2c(cc1Br)OCO2 (stereo not given) 0.18
CCOC(=O)C[C@H]1[C@H](OC(=O)c2ccccc2-c2ccccc2)[C@@H](NC(=O)CC(C)C)c2cc(OCCCO)ccc2N1C(=O)c1ccc2ccccc2n1 -0.418
CN1C(=O)C2C=CC(C(O)C3CCCCC3)N(N3CCCCC3)C2C1=O (stereo not given) -0.501
CO[C@H]1O[C@H](CO)[C@@H](OC(=O)Nc2ccc(C(F)(F)F)cc2)[C@H](OC(=O)Nc2ccc3c(c2)OCO3)[C@H]1OC(=O)Nc1ccc2c(c1)OCO2 0.436
NCCCCCCNC(=O)[C@@H]1C[C@@H]2C(=O)N3CCC[C@H]3C(=O)N2[C@@H]1c1ccc(O)cc1 -0.188
COC(=O)C(CC#Cc1ccc2c(c1)[C@]1(C(=O)N2)[C@H](C(=O)O)[C@H]2C(=O)O[C@H](c3ccccc3)[C@H](c3ccccc3)N2[C@@H]1c1ccccc1OCCO)C(=O)OC 0.698
CCOC(=O)[C@H]1C/C=C/C[C@H](C(=O)OCC)C(=O)O[C@H]2[C@@H](OC)O[C@H](CO)[C@@H](OC(=O)CCc3ccccc3)[C@@H]2OC1=O 0.735
C[C@]12C(=O)N(CCCCCCO)[C@@H]3C(=O)N(c4ccc(Cl)cc4)CC=CC31O[C@@H]1/C=C\CCCOC(=O)C12 (stereo not given in full) -0.0299

experiment: growth of efflux-deficient E. coli DRC39 – strain DRC39, OD650, 48 h, E. coli filamentation inducers, primary screen (AID 1179);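 note: screen aims at cell division blockers that make cells filament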; conditions: E. coli DRC39 delta-acrAB growth, higher = more signal, called active from +8 up or from −8 down

z-score, inactive:
O=C1c2ccccc2[C@](Cc2ccccc2I)(C(=O)NCc2ccccc2)[C@H](c2ccc(CO)cc2)N1C1CCCCC1 -0.14
COc1ccc(C(O)C2C=CC3C(=O)N(C)C(=O)C3N2N2CCCCC2)cc1 (stereo not given) -0.858
C=C1C2CC3C(=C4C(CO[C@@H]4[C@H]4CCCN4S(=O)(=O)c4ccccc4[N+](=O)[O-])C4C(=O)N(C)C(=O)C34)CC2C(=O)N1C (stereo not given in full) -0.219
COCCOC(=O)N1C(=O)[C@@]2(c3cc(C#CC4=CCCCC4)ccc31)[C@H](c1ccc(O)cc1)N1[C@H](c3ccccc3)[C@H](c3ccccc3)OC(=O)[C@H]1[C@@H]2C(=O)Nc1nc2ccccc2s1 0.0717
C[C@H]1C2=C3C(CC[C@H]4C(OCc5ccc(F)cc5C(F)(F)F)OC[C@](C)([C@@H]34)N(C(=O)OC(C)(C)C)C2)C(CO)C1CO (stereo not given in full) -0.895
COCCOC(=O)N1C(=O)[C@@]2(c3cc(C#CC4(O)CCCCCC4)ccc31)[C@H](C(=O)N1CCCCCCC1)[C@H]1C(=O)O[C@H](c3ccccc3)[C@H](c3ccccc3)N1[C@@H]2c1ccc(OCCO)cc1 0.201
COCCOC(=O)N1C(=O)[C@@]2(c3cc(C#CC4(O)CCCCCC4)ccc31)[C@H](C(N)=O)[C@H]1C(=O)O[C@H](c3ccccc3)[C@H](c3ccccc3)N1[C@@H]2c1ccccc1OCCO -0.719
CC(=O)N1Cc2ccccc2C[C@]2(N=C(c3ccc(OCCCO)cc3)O[C@@H]2c2ccccc2)C1=O 1
O=C1OCC=C[C@H]2OC34C=CCN(c5ccc(Cl)cc5)C(=O)[C@H]3N(CCCCCO)C(=O)[C@@H]4[C@@H]12 (stereo not given in full) 0.182
C=C(C(=O)CC[C@H](OC(=O)c1cccnc1)c1cccc(OCCO)c1)C(C)C 0.297
CC(C)C(O)C1C=CC2C(=O)N(C)C(=O)C2N1N(c1ccccc1)c1ccccc1 (stereo not given) 0.195
O=C1O[C@@H](c2ccccc2)[C@@H](c2ccccc2)N2[C@@H](c3ccc(O)cc3)[C@]3(C(=O)Nc4ccccc43)[C@@H](C(=O)Nc3nc4ccccc4s3)[C@H]12 0.251
COC(=O)[C@@]1(Cc2ccc(OC)cc2)[C@H]2c3cc(C(=O)N(C)C)n(Cc4ccccc4)c3C[C@H]2CN1C(=O)c1ccccc1 0.892
CC1CC/C=C\[C@H]2OC34C=CCN(CCN5CCOCC5)C(=O)[C@H]3N(CCO)C(=O)[C@@H]4C2C(=O)O1 (stereo not given in full) -0.557
COC(=O)[C@]1(CCS(=O)(=O)c2ccccc2)N=C(c2ccc(OCCCO)cc2)O[C@@H]1c1ccccc1CN=[N+]=[N-] -1.14
CC(C)(C)OC(=O)CC[C@]1(C(=O)O)N=C(c2ccc(OCCCO)cc2)O[C@H]1c1ccccc1 1.3
O=C1c2ccccc2[C@@]2(Cc3ccccc3N(C3CC3)C2=O)[C@H](c2ccc(CO)cc2)N1C1CCCCC1 0.106
COCCOC(=O)N1C(=O)[C@@]2(c3ccccc31)[C@H](c1ccc(OCCO)cc1)N1[C@H](c3ccccc3)[C@H](c3ccccc3)OC(=O)[C@H]1[C@@H]2C(=O)Nc1nc2ccccc2s1 -0.524
[N-]=[N+]=Nc1ccccc1C[C@@]1(C(=O)O)N=C(c2ccc(OCCCO)cc2)O[C@@H]1c1ccccc1 -0.523
CCCNC(=O)[C@@]1(c2ccc([N+](=O)[O-])cc2)CC(=O)N(C2CCCCC2)[C@@H]1c1ccc(CO)cc1I -0.303
COc1ccc([Si](C)(C)[C@H]2[C@H](CCn3cc([C@H](O)c4ccccc4)nn3)O[C@@]3(C(=O)N(Cc4ccc(N5CCOC5=O)cc4)c4ccccc43)[C@@H]2C)cc1 0.139
COCCCNC(=O)[C@@]1(Sc2ccc(C)cc2)CC(=O)N(Cc2cc(C(F)(F)F)cc(C(F)(F)F)c2)[C@@H]1c1ccc(CO)cc1 0.231
C=CCC(OC(C)=O)[C@@H]1[C@@H](N(Cc2cc3ccccc3o2)C(=O)Cc2ccc(F)cc2)c2cc(OCCCO)ccc2N1C(=O)c1ccc2ccccc2n1 (stereo not given in full) 0.155
CCCCC(=C=CC[C@@H](O)c1ccc(OCCO)cc1)C[C@@H](O)COCc1ccccc1 1.55
O=C1O[C@@H](c2ccccc2)[C@@H](c2ccccc2)N2[C@@H](c3ccc(O)cc3)[C@]3(C(=O)Nc4ccc(C#CCCO)cc43)[C@@H](C(=O)NC[C@H](O)c3ccccc3)[C@H]12 0.242
[N-]=[N+]=Nc1ccccc1[C@@H]1OC(c2ccc(OCCCO)cc2)=N[C@]1(CCS(=O)(=O)c1ccccc1)C(=O)NCCN1CCOCC1 -0.278
COCCCNC(=O)[C@@H]1c2ccccc2C(=O)N(Cc2ccccc2C(F)(F)F)[C@H]1c1ccc(CO)cc1 0.0948
NC(=O)N1C(=O)C2C(C1=O)C1C=C(CCCO)C2C(c2cccs2)N1Cc1cc2c(cc1Br)OCO2 (stereo not given) 0.0419
CCOC(=O)C[C@H]1[C@H](OC(=O)c2ccccc2-c2ccccc2)[C@@H](NC(=O)CC(C)C)c2cc(OCCCO)ccc2N1C(=O)c1ccc2ccccc2n1 -0.0818
CN1C(=O)C2C=CC(C(O)C3CCCCC3)N(N3CCCCC3)C2C1=O (stereo not given) -0.406
CO[C@H]1O[C@H](CO)[C@@H](OC(=O)Nc2ccc(C(F)(F)F)cc2)[C@H](OC(=O)Nc2ccc3c(c2)OCO3)[C@H]1OC(=O)Nc1ccc2c(c1)OCO2 -0.553
NCCCCCCNC(=O)[C@@H]1C[C@@H]2C(=O)N3CCC[C@H]3C(=O)N2[C@@H]1c1ccc(O)cc1 -0.196
COC(=O)C(CC#Cc1ccc2c(c1)[C@]1(C(=O)N2)[C@H](C(=O)O)[C@H]2C(=O)O[C@H](c3ccccc3)[C@H](c3ccccc3)N2[C@@H]1c1ccccc1OCCO)C(=O)OC 0.202
CCOC(=O)[C@H]1C/C=C/C[C@H](C(=O)OCC)C(=O)O[C@H]2[C@@H](OC)O[C@H](CO)[C@@H](OC(=O)CCc3ccccc3)[C@@H]2OC1=O 0.558
C[C@]12C(=O)N(CCCCCCO)[C@@H]3C(=O)N(c4ccc(Cl)cc4)CC=CC31O[C@@H]1/C=C\CCCOC(=O)C12 (stereo not given in full) 0.692
